Laboratory results published in PubChem BioAssay (Tox21).
Inconclusive results are not listed. Activity calls are given as the source filed them. Unless noted, calls follow the shape of the dose curve; as a rule, active = well fitted curve in the direction sought with a large enough effect in the repeat runs; inconclusive = weak or mixed curves; inactive = no such curve, though single readings can be large; an effect the other way counts as inactive or inconclusive.

Tests used:
[1] = qHTS assay to identify small molecule agonists of the androgen receptor (AR) signaling pathway in the presence of an antagonist - cell viability counter screen (AID 1259379);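 also: MDA-kb2 human breast cancer cells carrying an MMTV luciferase reporter; series mostly up to about 92 µM; nearly all actives have a fitted effect of over 25% in size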
Summary of the method: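 Cytotoxicity is assessed by CellTiter-Fluor in MDA-kb2 cells carrying an MMTV-driven luciferase reporter. Cells receive 3.0uM nilutamide plus compounds at 15 concentrations and incubate 16 hr at 37C without CO2 before fluorescence reading.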

[2] = qHTS assay to identify small molecule antagonists of the estrogen receptor beta (ER-beta) signaling pathway - cell viability counter screen (AID 1259382);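 also: HEK293T cells carrying ER-beta-UAS-bla reporter stimulated with estradiol; series mostly up to about 92 µM; nearly all actives have a fitted effect of over 55% in size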
Summary of the method: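 Cytotoxicity counter screen multiplexed with the beta-lactamase antagonist assay: GripTite HEK293T ER-beta-bla cells were treated 16 hr with test chemicals in the presence of 1nM 17-beta-estradiol, and viability was measured by CellTiter-Glo.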

[3] = molecular target: Estrogen receptor (Homo sapiens) (UniProt P03372); experiment: qHTS assay to identify small molecule agonists of the estrogen receptor alpha (ER-alpha) signaling pathway in the presence of an antagonist (AID 1259383; calls by dose curve; also: top concentration of the series differs between compounds; nearly all actives have a fitted effect of over 15% in size)
Summary of the method: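 Agonist-mode confirmation in the presence of the ER antagonist ICI-182,780 at 10.0nM final. Breast-derived VM7Luc4E2 reporter cells were exposed to compounds for 22hr, and ERE-driven luciferase was quantified by luminescence.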

[4] = molecular target: Thyrotropin receptor (Homo sapiens) (UniProt P16473); experiment: qHTS assay to identify small molecule antagonists of the thyroid stimulating hormone receptor (TSHR) signaling pathway (AID 1259385; calls by dose curve; also: nearly all actives have a fitted effect of over 20% in size)
Summary of the method: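 TSHR-HEK293 cells (800/well) plated 18 h, then compounds with Ro20-1724 and TSH at 1.5 ng/mL final, 30 min at room temperature. cAMP quantified by HTRF (cAMP-d2/anti-cAMP-cryptate, 1 h); 15 concentrations in triplicate.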

[5] = qHTS assay to identify small molecule agonists of the estrogen receptor alpha (ER-alpha) signaling pathway in the presence of an antagonist - cell viability counter screen (AID 1259386);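 also: series mostly up to about 92 µM; cells exposed to compounds for 22 h at 37 °C before the viability read; nearly all actives have a fitted effect of over 30% in size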
Summary of the method: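 Cytotoxicity was measured in parallel with the ERE-luciferase agonist screen, in the same wells. The cells were VM7Luc4E2, which endogenously express ER-alpha, and treatment was with compounds plus 10.0nM ICI-182,780 for 22hr.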

[6] = molecular target: Progesterone receptor (Homo sapiens) (UniProt P06401); experiment: qHTS assay to identify small molecule agonists of the progesterone receptor (PR) signaling pathway (AID 1346784; calls by dose curve; also: nearly all actives have a fitted effect of over 30% in size)
Summary of the method: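 PR-UAS-bla HEK 293T cells (beta-lactamase reporter under UAS) in 2% charcoal-stripped FBS, dosed with 23 nL compound after 6 hr, incubated 16hr at 37C. LiveBLAzer B/G FRET substrate added, fluorescence read after 2 hours.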

[7] = qHTS assay to identify small molecule agonists of the progesterone receptor (PR) signaling pathway - cell viability counter screen (AID 1346799; calls by dose curve; also: nearly all actives have a fitted effect of over 45% in size)
Summary of the method: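 Counter screen in the PR-UAS-bla HEK293T wells (2% charcoal-stripped FBS, 16 h compound exposure at 37 C) after the bla read. CellTiter-Glo added, 30 min at room temperature, luminescence read as cell viability.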

[8] = qHTS assay to identify small molecule antagonists of the TGF-beta/Smad signaling pathway - cell viability counter screen (AID 1346824); also: nearly all actives have a fitted effect of over 50% in size
Summary of the method: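 SBE-bla HEK 293T cells, incubated overnight, then compound plus 0.25 ng/mL TGF-beta1 (stock added) for 5 hr at 37 C. Viability was read in the same wells by CellTiter-Glo luminescence after 30 min at room temperature.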

[9] = qHTS assay to identify small molecule agonists of the TGF-beta/Smad signaling pathway - cell viability counter screen (AID 1346829); also: top concentration of the series differs between compounds; nearly all actives have a fitted effect of over 45% in size
Summary of the method: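 Compound-treated SBE-bla HEK 293T cells (5 hr, 37 C) were assessed for viability with CellTiter-Glo in parallel with the reporter read.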

[10] = qHTS assay to identify small molecule agonists of the TGF-beta/Smad signaling pathway (AID 1346859; active = well fitted activation curve with a large enough effect in the signal ratio in the repeat runs, not every such curve was filed as active; the % refers to the signal ratio; also: series mostly up to about 77 µM)
Summary of the method: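 SBE-bla HEK293T cells plated overnight, then compound exposure for 5 h at 37 C. Beta-lactamase reporter read with LiveBLAzer B/G FRET substrate after 2 h at room temperature, fluorescence at 405 nm excitation, 460/530 nm emission.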

[11] = molecular target: Thyrotropin-releasing hormone receptor (Homo sapiens) (UniProt P34981); experiment: qHTS assay to identify small molecule antagonists of the thyrotropin-releasing hormone receptor (TRHR) signaling pathway (AID 1346877; active = well fitted inhibition curve with a large enough effect in the repeat runs, not every such curve was filed as active; also: series mostly up to about 51 µM)
Summary of the method: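 Antagonism is measured as suppression of the calcium response to 1 nM TRH in TRHR-HEK293 cells that have been dye-loaded for 2 h at 37 °C after overnight plating. Each compound is tested at 15 concentrations in triplicate.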

[12] = molecular target: Thyrotropin-releasing hormone receptor (Homo sapiens) (UniProt P34981); experiment: qHTS assay to identify small molecule agonists of the thyrotropin-releasing hormone receptor (TRHR) signaling pathway (AID 1346891; calls by dose curve; also: series mostly up to about 58 µM)
Summary of the method: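 HEK293 cells expressing TRHR plated 18 h at 37 C/5% CO2, calcium dye-loaded 2 h at 37 C, then compound added (agonist mode); kinetic calcium fluorescence read 3 min at 1 s intervals; 15 concentrations in triplicate.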

[13] = Human pregnane X receptor (PXR) small molecule agonists, qHTS cell viability counter screen (AID 1346977); also: nearly all actives have a fitted effect of over 50% in size
Summary of the method: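 PXR-Luc HepG2 cells (2,000/well, 5% charcoal-stripped FBS) preincubated 5 hr, then exposed to compounds 24 hr at 37 C. Viability read in the same wells by CellTiter-Fluor fluorescence, reagent added at 23 hr, 1 hr incubation.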

[14] = qHTS assay to identify small molecule agonists or antagonists of the thyroid stimulating hormone receptor (TSHR) signaling pathway - wild type cell line counter screen (AID 1259384; calls by dose curve)
Summary of the method: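 Wild-type Hek293 cells, 800/well, 18 h at 37C, then compound with Ro20-1724 for 30 min RT. cAMP by HTRF (cAMP-d2/anti-cAMP cryptate), 1 h RT, fluorescence read. 15 concentrations, triplicates.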

[15] = molecular target: Progesterone receptor (Homo sapiens) (UniProt P06401); experiment: qHTS assay to identify small molecule antagonists of the progesterone receptor (PR) signaling pathway (AID 1346795; active = well fitted inhibition curve with a large enough effect in the signal ratio in the repeat runs, not every such curve was filed as active; the % refers to the signal ratio)
Summary of the method: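 PR-UAS-bla HEK293T cells with beta-lactamase reporter under UAS control, in 2% charcoal-stripped FBS, treated with compounds plus 1 nM promegestone (R5020, final) for 16 hr at 37C. Read-out: FRET beta-lactamase substrate fluorescence after 2 hr at room temperature.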

[16] = qHTS assay to identify small molecule antagonists of the progesterone receptor (PR) signaling pathway - cell viability counter screen (AID 1346798); also: series mostly up to about 92 µM; nearly all actives have a fitted effect of over 50% in size
Summary of the method: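 PR-UAS-bla HEK293T cells, 3,000/well in 2% charcoal-stripped FBS medium, dosed with compounds plus R5020 agonist and incubated 16 h at 37C. Viability then measured in the same wells by CellTiter-Glo luminescence after 30 min at RT.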

[17] = qHTS assay to identify small molecule agonists of the estrogen receptor beta (ER-beta) signaling pathway - cell viability counter screen (AID 1259380); also: nearly all actives have a fitted effect of over 30% in size
Summary of the method: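 Cytotoxicity is measured in parallel with the reporter screen: after 16 hr compound exposure at 37C and a 2 hr LiveBLAzer step, CellTiter-Glo is added to the same ER-beta-UAS-bla HEK293T wells and luminescence read after 30 min.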

[18] = molecular target: Androgen receptor (Homo sapiens) (UniProt P10275); experiment: qHTS assay to identify small molecule agonists of the androgen receptor (AR) signaling pathway in the presence of an antagonist (AID 1259381; calls by dose curve; also: nearly all actives have a fitted effect of over 15% in size)
Summary of the method: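 Agonist-mode confirmation screen: human MDA-kb2 cells stably expressing luciferase under an MMTV promoter bearing AR and GR response elements, co-treated with 3.0uM nilutamide (final). Luminescence measured after 16hr compound incubation.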
% is scaled to controls: 0 for no effect and ±100 for the full control effect.

Thyrotropin-releasing hormone receptor (Homo sapiens), sequence (P34981 whole entry, looked up): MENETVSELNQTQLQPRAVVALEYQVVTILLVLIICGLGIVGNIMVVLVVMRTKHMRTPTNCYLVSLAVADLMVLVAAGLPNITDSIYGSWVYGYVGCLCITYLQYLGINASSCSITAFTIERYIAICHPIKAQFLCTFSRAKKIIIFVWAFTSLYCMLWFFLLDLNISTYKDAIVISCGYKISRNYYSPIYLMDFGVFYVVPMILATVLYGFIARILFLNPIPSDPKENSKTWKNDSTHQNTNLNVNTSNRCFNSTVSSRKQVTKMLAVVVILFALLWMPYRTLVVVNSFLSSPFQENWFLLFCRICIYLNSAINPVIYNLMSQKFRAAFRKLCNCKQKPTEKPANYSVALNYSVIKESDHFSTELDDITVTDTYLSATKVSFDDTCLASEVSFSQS
Estrogen receptor (Homo sapiens), sequence (P03372 whole entry, looked up): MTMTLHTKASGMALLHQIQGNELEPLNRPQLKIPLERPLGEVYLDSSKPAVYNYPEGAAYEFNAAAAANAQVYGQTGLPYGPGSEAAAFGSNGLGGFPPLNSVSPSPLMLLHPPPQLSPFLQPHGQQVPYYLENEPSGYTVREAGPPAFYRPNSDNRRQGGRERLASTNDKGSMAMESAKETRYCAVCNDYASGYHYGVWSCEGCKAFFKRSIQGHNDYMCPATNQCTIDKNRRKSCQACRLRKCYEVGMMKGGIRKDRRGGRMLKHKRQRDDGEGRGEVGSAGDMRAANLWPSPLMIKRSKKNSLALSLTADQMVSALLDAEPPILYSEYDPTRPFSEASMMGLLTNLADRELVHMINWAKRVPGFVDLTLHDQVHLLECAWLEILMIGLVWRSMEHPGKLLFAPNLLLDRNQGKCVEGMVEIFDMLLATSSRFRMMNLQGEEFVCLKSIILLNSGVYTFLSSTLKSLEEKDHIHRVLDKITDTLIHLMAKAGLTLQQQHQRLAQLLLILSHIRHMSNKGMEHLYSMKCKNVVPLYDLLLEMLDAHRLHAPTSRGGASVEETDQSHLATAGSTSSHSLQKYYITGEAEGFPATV
Progesterone receptor (Homo sapiens), sequence (P06401 whole entry, looked up): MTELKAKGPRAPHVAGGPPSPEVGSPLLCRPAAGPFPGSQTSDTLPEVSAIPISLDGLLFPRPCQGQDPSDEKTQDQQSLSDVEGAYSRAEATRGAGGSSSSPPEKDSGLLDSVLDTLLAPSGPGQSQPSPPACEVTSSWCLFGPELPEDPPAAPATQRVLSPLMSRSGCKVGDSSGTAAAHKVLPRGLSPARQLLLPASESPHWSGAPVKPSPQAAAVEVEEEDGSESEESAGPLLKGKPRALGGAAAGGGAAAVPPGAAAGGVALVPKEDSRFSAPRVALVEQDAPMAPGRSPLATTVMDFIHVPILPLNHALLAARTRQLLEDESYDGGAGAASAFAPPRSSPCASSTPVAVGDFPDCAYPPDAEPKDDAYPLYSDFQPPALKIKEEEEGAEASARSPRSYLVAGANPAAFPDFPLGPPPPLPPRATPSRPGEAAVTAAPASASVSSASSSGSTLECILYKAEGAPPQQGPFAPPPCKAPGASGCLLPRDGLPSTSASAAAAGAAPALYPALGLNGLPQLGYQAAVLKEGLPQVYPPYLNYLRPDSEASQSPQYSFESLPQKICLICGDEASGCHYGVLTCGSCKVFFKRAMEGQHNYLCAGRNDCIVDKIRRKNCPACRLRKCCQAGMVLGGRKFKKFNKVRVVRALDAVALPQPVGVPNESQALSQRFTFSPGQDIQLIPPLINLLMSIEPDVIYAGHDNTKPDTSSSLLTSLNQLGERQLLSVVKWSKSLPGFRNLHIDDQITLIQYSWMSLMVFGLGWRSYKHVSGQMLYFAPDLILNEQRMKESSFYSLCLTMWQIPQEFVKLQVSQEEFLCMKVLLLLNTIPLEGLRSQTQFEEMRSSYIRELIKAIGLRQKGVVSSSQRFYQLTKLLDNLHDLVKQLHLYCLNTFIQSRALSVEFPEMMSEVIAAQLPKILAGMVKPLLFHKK
Thyrotropin receptor (Homo sapiens), sequence (P16473 whole entry, looked up): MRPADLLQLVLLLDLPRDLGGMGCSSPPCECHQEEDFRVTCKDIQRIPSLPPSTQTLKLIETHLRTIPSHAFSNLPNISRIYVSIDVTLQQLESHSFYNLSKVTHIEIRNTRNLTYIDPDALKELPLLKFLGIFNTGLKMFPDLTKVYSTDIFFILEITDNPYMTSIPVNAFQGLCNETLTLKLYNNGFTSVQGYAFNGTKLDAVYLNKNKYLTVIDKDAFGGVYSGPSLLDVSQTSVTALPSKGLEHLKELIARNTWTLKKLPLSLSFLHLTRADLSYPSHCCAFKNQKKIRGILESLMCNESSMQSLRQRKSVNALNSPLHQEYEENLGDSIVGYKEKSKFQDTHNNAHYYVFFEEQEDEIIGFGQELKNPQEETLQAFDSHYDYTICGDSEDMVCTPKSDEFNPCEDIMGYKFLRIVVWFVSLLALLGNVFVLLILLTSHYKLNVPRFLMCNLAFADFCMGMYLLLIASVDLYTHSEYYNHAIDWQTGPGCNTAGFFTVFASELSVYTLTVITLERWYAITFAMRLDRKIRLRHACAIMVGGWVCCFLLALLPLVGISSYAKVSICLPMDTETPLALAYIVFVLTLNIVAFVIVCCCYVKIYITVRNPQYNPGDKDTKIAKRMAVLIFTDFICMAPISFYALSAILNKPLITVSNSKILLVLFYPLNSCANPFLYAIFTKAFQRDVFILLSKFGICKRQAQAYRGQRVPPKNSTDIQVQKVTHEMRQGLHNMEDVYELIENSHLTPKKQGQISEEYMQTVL
Androgen receptor (Homo sapiens), sequence (P10275 whole entry, looked up): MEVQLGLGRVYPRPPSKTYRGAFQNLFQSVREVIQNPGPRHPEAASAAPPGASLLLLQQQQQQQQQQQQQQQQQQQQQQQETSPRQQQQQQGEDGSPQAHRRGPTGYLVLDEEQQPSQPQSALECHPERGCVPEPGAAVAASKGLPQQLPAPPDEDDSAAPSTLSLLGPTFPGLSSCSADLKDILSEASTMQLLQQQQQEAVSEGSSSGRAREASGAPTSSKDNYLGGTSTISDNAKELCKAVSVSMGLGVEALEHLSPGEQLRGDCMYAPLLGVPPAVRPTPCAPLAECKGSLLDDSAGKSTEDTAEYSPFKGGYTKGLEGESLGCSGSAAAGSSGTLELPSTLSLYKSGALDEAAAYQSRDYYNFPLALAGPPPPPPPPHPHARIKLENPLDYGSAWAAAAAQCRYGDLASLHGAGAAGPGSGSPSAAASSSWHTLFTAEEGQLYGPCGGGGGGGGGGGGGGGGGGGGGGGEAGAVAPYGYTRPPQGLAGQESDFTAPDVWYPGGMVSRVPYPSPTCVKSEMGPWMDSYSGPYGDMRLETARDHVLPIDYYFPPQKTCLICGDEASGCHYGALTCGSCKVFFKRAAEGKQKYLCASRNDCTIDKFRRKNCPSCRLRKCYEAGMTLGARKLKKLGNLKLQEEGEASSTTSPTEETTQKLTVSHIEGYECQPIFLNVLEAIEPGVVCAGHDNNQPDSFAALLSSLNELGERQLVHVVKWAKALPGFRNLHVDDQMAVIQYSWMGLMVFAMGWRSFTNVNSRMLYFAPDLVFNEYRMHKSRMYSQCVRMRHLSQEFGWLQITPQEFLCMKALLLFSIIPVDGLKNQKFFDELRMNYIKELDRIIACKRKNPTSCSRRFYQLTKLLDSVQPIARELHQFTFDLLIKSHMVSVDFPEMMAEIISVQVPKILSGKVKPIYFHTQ

Cc1ncc(COP(=O)(O)O)c(C=O)c1O
inactive: Potency [1] | outcome [2] | outcome [3] | outcome [4] | Potency [5] | Potency [6] | Potency [7] | outcome [8] | outcome [9] | outcome [10] | outcome [11] | Potency [12] | Potency [13]

O=C(O)CCCC[P+](c1ccccc1)(c1ccccc1)c1ccccc1
inactive: Potency [1] | outcome [2] | outcome [3] | outcome [14] | outcome [4] | Potency [5] | Potency [6] | Potency [15] | Potency [16] | Potency [7] | outcome [8] | outcome [9] | outcome [10] | Potency [13]

CCN[C@@H]1C[C@H](N)[C@@H](OC2OC(CN)=CCC2N)[C@H](O)[C@H]1O[C@H]1OC[C@](C)(O)[C@H](NC)[C@H]1O (stereo partly specified)
inactive: activity change, negative = cytotoxicity [1] 0.828% [at 0.35 µM] | activity change, negative = cytotoxicity [17] 6.54% [at 0.349 µM] | activity change, negative = cytotoxicity [2] 16.4% [at 0.349 µM] | activity change, negative = cytotoxicity [5] 7.38% [at 0.349 µM] | activation [6] 0.0091% [at 0.349 µM] | activity change, negative = inhibition [15] 9.29% [at 0.348 µM] | activity change, negative = cytotoxicity [7] -2.08% [at 0.349 µM] | viability change, negative = cytotoxic [8] 6.56% [at 0.29 µM] | activity change, negative = cytotoxicity [9] -2.15% [at 0.29 µM] | activation [10] -2.06% [at 0.29 µM] | activity, negative = inhibition [11] 0.737% [at 0.194 µM] | activation [12] -0.947% [at 0.218 µM] | activity change, negative = cytotoxicity [13] 1.73% [at 0.349 µM]

NCCCC[C@H](N[C@@H](CCc1ccccc1)C(=O)O)C(=O)N1CCC[C@H]1C(=O)O
inactive: Potency [1] | Potency [17] | outcome [2] | Potency [5] | Potency [6] | Potency [16] | Potency [7] | outcome [8] | outcome [9] | outcome [10] | Potency [13]

FB(F)F
inactive: Potency [1] | outcome [2] | outcome [3] | outcome [14] | outcome [4] | Potency [5] | Potency [6] | Potency [15] | Potency [7] | outcome [8] | outcome [9] | outcome [10] | outcome [11] | Potency [12] | Potency [13]

O=S(=O)(O)c1cccc(S(=O)(=O)O)c1
inactive: Potency [1] | Potency [18] | outcome [2] | outcome [4] | Potency [5] | Potency [6] | Potency [15] | Potency [16] | Potency [7] | outcome [8] | outcome [10] | Potency [13]

CCCn1cc[n+](C)c1C
inactive: Potency [1] | Potency [17] | outcome [2] | Potency [5] | Potency [6] | Potency [15] | Potency [16] | outcome [8] | outcome [10] | Potency [13]

COc1ccnc(CS(=O)c2nc3cc(OC(F)F)ccc3[nH]2)c1OC (stereo unspecified)
inactive: Potency [1] | outcome [2] | outcome [3] | outcome [14] | outcome [4] | Potency [6] | Potency [15] | Potency [7] | outcome [8] | outcome [9] | outcome [10] | Potency [13]

c1coc(CNc2ncnc3nc[nH]c23)c1
inactive: Potency [1] | outcome [2] | outcome [3] | outcome [14] | outcome [4] | Potency [5] | Potency [6] | Potency [15] | Potency [16] | outcome [8] | outcome [9] | outcome [10] | outcome [11] | Potency [12]

Nc1ccccn1
inactive: Potency [1] | Potency [17] | outcome [2] | outcome [14] | outcome [4] | Potency [16] | Potency [7] | outcome [8] | outcome [10] | outcome [11] | Potency [12] | Potency [13]
